# Measured values as given in the supplement of paper PMC12282887.
# ± gives the standard deviation of the averaged measurements.
# Experiments:
# Assay in all cases: promoter activity interaction Z-score (Lux/OD deviation from empty-vector control); higher = stronger promoter induction by the compound
# [1] = test system: E. coli BW25113 acrABp lux reporter
# Summary of the method: (§1)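 Low-copy luxCDABE promoter reporters were carried by E. coli BW25113, either wild type or lacking one of three genes, grown in 40 µl LB Lennox in 384-well plates at 37°C. Each compound was run at four 1:2 dilutions in biological duplicates, with OD600 and luminescence read every 30 min for 12 h. Integration used 0–8 h for wild type and 1–9 h for deletion strains, and wells under 10% of the median growth value were removed. Luminescence normalised to growth was fitted against a control, and the Z-transformed residual is the score.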
# [2] = test system: E. coli BW25113 micFp lux reporter
# Summary of the method: as §1
# [3] = test system: E. coli BW25113 ompFp lux reporter
# Summary of the method: as §1
# [4] = test system: E. coli BW25113 robp lux reporter
# Summary of the method: as §1
# [5] = test system: E. coli BW25113 soxSp lux reporter
# Summary of the method: as §1
# [6] = test system: E. coli BW25113 tolCp lux reporter
# Summary of the method: as §1
# [7] = 0.29 µg/ml, genetic background: wild type
# [8] = 0.29 µg/ml, genetic background: ΔmarA
# [9] = 0.29 µg/ml, genetic background: Δrob
# [10] = 0.29 µg/ml, genetic background: ΔsoxS
# [11] = 0.58 µg/ml, genetic background: wild type
# [12] = 0.58 µg/ml, genetic background: ΔmarA
# [13] = 0.58 µg/ml, genetic background: Δrob
# [14] = 0.58 µg/ml, genetic background: ΔsoxS
# [15] = 1.2 µg/ml, genetic background: wild type
# [16] = 1.2 µg/ml, genetic background: ΔmarA
# [17] = 1.2 µg/ml, genetic background: Δrob
# [18] = 1.2 µg/ml, genetic background: ΔsoxS
# [19] = 2.3 µg/ml, genetic background: wild type
# [20] = 2.3 µg/ml, genetic background: ΔmarA
# [21] = 2.3 µg/ml, genetic background: Δrob
# [22] = 2.3 µg/ml, genetic background: ΔsoxS
smiles,measurement,setting,value
COc1cccc2c1C(=O)c1c(O)c3c(c(O)c1C2=O)C[C@@](O)(C(=O)CO)C[C@@H]3O[C@H]1C[C@H](N)[C@H](O)[C@H](C)O1 [Doxorubicin],promoter activity interaction Z-score,[1]; [7],0.264 ± 0.31
same,promoter activity interaction Z-score,[1]; [8],-0.773 ± 0.32
same,promoter activity interaction Z-score,[1]; [9],-0.101 ± 0.29
same,promoter activity interaction Z-score,[1]; [10],-0.227 ± 0.054
same,promoter activity interaction Z-score,[1]; [11],-0.00519 ± 0.22
same,promoter activity interaction Z-score,[1]; [12],-0.484 ± 0.49
same,promoter activity interaction Z-score,[1]; [13],0.115 ± 0.14
same,promoter activity interaction Z-score,[1]; [14],0.371 ± 0.49
same,promoter activity interaction Z-score,[1]; [15],0.261 ± 0.022
same,promoter activity interaction Z-score,[1]; [16],-0.464 ± 0.4
same,promoter activity interaction Z-score,[1]; [17],-0.135 ± 0.15
same,promoter activity interaction Z-score,[1]; [18],0.0497 ± 0.23
same,promoter activity interaction Z-score,[1]; [19],0.546 ± 0.062
same,promoter activity interaction Z-score,[1]; [20],-0.437 ± 0.036
same,promoter activity interaction Z-score,[1]; [21],6.35e-05 ± 0.4
same,promoter activity interaction Z-score,[1]; [22],0.827 ± 0.68
same,promoter activity interaction Z-score,[2]; [7],0.258 ± 0.51
same,promoter activity interaction Z-score,[2]; [8],0.00982 ± 0.04
same,promoter activity interaction Z-score,[2]; [9],-0.233 ± 0.1
same,promoter activity interaction Z-score,[2]; [10],-0.236 ± 0.048
same,promoter activity interaction Z-score,[2]; [11],-0.041 ± 0.36
same,promoter activity interaction Z-score,[2]; [12],0.043 ± 0.035
same,promoter activity interaction Z-score,[2]; [13],-0.0843 ± 0.009
same,promoter activity interaction Z-score,[2]; [14],0.253 ± 0.04
same,promoter activity interaction Z-score,[2]; [15],-0.0305 ± 0.051
same,promoter activity interaction Z-score,[2]; [16],-0.0475 ± 0.075
same,promoter activity interaction Z-score,[2]; [17],-0.046 ± 0.01
same,promoter activity interaction Z-score,[2]; [18],-0.0734 ± 0.14
same,promoter activity interaction Z-score,[2]; [19],-0.114 ± 0.2
same,promoter activity interaction Z-score,[2]; [20],-0.105 ± 0.05
same,promoter activity interaction Z-score,[2]; [21],-0.179 ± 0.24
same,promoter activity interaction Z-score,[2]; [22],0.5393 ± 0.002
same,promoter activity interaction Z-score,[3]; [7],0.731 ± 0.14
same,promoter activity interaction Z-score,[3]; [8],0.137 ± 0.52
same,promoter activity interaction Z-score,[3]; [9],0.0129 ± 0.29
same,promoter activity interaction Z-score,[3]; [10],0.416 ± 0.18
same,promoter activity interaction Z-score,[3]; [11],0.4996 ± 0.0037
same,promoter activity interaction Z-score,[3]; [12],0.465 ± 0.3
same,promoter activity interaction Z-score,[3]; [13],0.853 ± 0.58
same,promoter activity interaction Z-score,[3]; [14],0.476 ± 0.015
same,promoter activity interaction Z-score,[3]; [15],0.149 ± 0.086
same,promoter activity interaction Z-score,[3]; [16],0.206 ± 0.067
same,promoter activity interaction Z-score,[3]; [17],0.0157 ± 0.25
same,promoter activity interaction Z-score,[3]; [18],0.0237 ± 0.37
same,promoter activity interaction Z-score,[3]; [19],0.745 ± 0.73
same,promoter activity interaction Z-score,[3]; [20],0.961 ± 0.018
same,promoter activity interaction Z-score,[3]; [21],0.674 ± 0.97
same,promoter activity interaction Z-score,[3]; [22],1.34 ± 0.69
same,promoter activity interaction Z-score,[4]; [7],1.18 ± 0.82
same,promoter activity interaction Z-score,[4]; [8],-0.24 ± 0.58
same,promoter activity interaction Z-score,[4]; [9],0.206 ± 0.23
same,promoter activity interaction Z-score,[4]; [10],0.239 ± 0.22
same,promoter activity interaction Z-score,[4]; [11],0.596 ± 0.27
same,promoter activity interaction Z-score,[4]; [12],0.16 ± 0.16
same,promoter activity interaction Z-score,[4]; [13],0.385 ± 0.43
same,promoter activity interaction Z-score,[4]; [14],0.541 ± 0.27
same,promoter activity interaction Z-score,[4]; [15],0.714 ± 0.13
same,promoter activity interaction Z-score,[4]; [16],-0.447 ± 0.99
same,promoter activity interaction Z-score,[4]; [17],0.329 ± 0.74
same,promoter activity interaction Z-score,[4]; [18],0.0896 ± 0.043
same,promoter activity interaction Z-score,[4]; [19],0.943 ± 0.18
same,promoter activity interaction Z-score,[4]; [20],0.445 ± 0.36
same,promoter activity interaction Z-score,[4]; [21],-0.208 ± 0.44
same,promoter activity interaction Z-score,[4]; [22],0.518 ± 0.087
same,promoter activity interaction Z-score,[5]; [7],0.269 ± 0.063
same,promoter activity interaction Z-score,[5]; [8],0.0336 ± 0.05
same,promoter activity interaction Z-score,[5]; [9],-0.322 ± 0.09
same,promoter activity interaction Z-score,[5]; [10],0.15 ± 0.14
same,promoter activity interaction Z-score,[5]; [11],0.223 ± 0.25
same,promoter activity interaction Z-score,[5]; [12],0.0456 ± 0.13
same,promoter activity interaction Z-score,[5]; [13],0.138 ± 0.19
same,promoter activity interaction Z-score,[5]; [14],0.329 ± 0.29
same,promoter activity interaction Z-score,[5]; [15],0.245 ± 0.26
same,promoter activity interaction Z-score,[5]; [16],-0.00668 ± 0.18
same,promoter activity interaction Z-score,[5]; [17],-0.0803 ± 0.088
same,promoter activity interaction Z-score,[5]; [18],-0.0415 ± 0.028
same,promoter activity interaction Z-score,[5]; [19],0.426 ± 0.46
same,promoter activity interaction Z-score,[5]; [20],0.0221 ± 0.059
same,promoter activity interaction Z-score,[5]; [21],-0.22 ± 0.18
same,promoter activity interaction Z-score,[5]; [22],0.285 ± 0.86
same,promoter activity interaction Z-score,[6]; [7],0.409 ± 0.23
same,promoter activity interaction Z-score,[6]; [8],0.025 ± 0.4
same,promoter activity interaction Z-score,[6]; [9],-1.33 ± 0.07
same,promoter activity interaction Z-score,[6]; [10],-0.509 ± 0.71
same,promoter activity interaction Z-score,[6]; [11],0.591 ± 0.37
same,promoter activity interaction Z-score,[6]; [12],0.129 ± 0.57
same,promoter activity interaction Z-score,[6]; [13],-0.418 ± 0.28
same,promoter activity interaction Z-score,[6]; [14],0.558 ± 0.63
same,promoter activity interaction Z-score,[6]; [15],0.186 ± 1.3
same,promoter activity interaction Z-score,[6]; [16],-0.979 ± 0.47
same,promoter activity interaction Z-score,[6]; [17],-0.8316 ± 0.0065
same,promoter activity interaction Z-score,[6]; [18],-0.712 ± 0.47
same,promoter activity interaction Z-score,[6]; [19],-0.527 ± 0.035
same,promoter activity interaction Z-score,[6]; [20],-0.261 ± 0.0072
same,promoter activity interaction Z-score,[6]; [21],-1.42 ± 0.035
same,promoter activity interaction Z-score,[6]; [22],0.704 ± 0.5
